Experiment in all cases: yeast three-hybrid, YBZ-1, SC-Leu-His + 0.5 mM 3-AT, 4 days
Common to all, as to conditions: tags: N-Gal4 AD-HA kept; label: inside an RPR1-promoter hybrid RNA with tandem MS2 sites; ssRNA

One assay addresses PUM1 PUF domain R2-KCA (Homo sapiens, UniProt Q14671 828-1176, N899K;Y900C;Q903A). A digest of the protocol: (§1)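 The interaction score is the log change in variant frequency from input to selection. Scores were computed in log2 with a pseudocount of 1 for absent variants, using Illumina sequencing of PCR-amplified repeat regions. The input came from four days on SC-Leu and the selection from four days on SC-Leu-His + 0.5 mM 3-AT. The cells were strain YBZ-1 (LexA–MS2 coat fusion, HIS3 reporter) co-expressing Pumilio-1 PUF domain libraries and matching RNA elements from a centromeric plasmid.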

For the next assay, the target named is PUM1 PUF domain R2-EWA (Homo sapiens, UniProt Q14671 828-1176, N899E;Y900W;Q903A). A digest of the protocol: as §1
The target of a further assay is PUM1 PUF domain R5-DHK (Homo sapiens, UniProt Q14671 828-1176, C1007D;R1008H;Q1011K). A digest of the protocol:
as §1

Another assay has as its target PUM1 PUF domain R5-VYY (Homo sapiens, UniProt Q14671 828-1176, C1007V;R1008Y;Q1011Y). A digest of the protocol: as §1
The target in another assay is PUM1 PUF domain R3-SWL (Homo sapiens, UniProt Q14671 828-1176, C935S;R936W;Q939L). A digest of the protocol: as §1
The next assay concerns the target T1, PUM1 PUF domain R6-CWA (Homo sapiens, UniProt Q14671 828-1176, N1043C;Y1044W;Q1047A).
T1 sequence: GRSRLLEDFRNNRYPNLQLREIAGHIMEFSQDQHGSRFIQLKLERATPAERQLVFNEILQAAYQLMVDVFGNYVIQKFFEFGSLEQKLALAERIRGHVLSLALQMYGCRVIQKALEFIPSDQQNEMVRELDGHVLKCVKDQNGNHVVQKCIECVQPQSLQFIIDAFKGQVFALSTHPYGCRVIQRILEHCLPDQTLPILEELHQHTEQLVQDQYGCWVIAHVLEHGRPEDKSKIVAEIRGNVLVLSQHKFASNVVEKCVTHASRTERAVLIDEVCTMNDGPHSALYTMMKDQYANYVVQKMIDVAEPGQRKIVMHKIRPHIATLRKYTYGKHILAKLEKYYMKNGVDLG
A digest of the protocol:
as §1

For a further assay, the target named is PUM1 PUF domain R4-MPT (Homo sapiens, UniProt Q14671 828-1176, N971M;H972P;Q975T). A digest of the protocol:
as §1

A further assay has as its target PUM1 PUF domain R5-TRW (Homo sapiens, UniProt Q14671 828-1176, C1007T;Q1011W). A digest of the protocol: as §1
In the next assay the target is PUM1 PUF domain R8-RWL (Homo sapiens, UniProt Q14671 828-1176, N1122R;Y1123W;Q1126L). The method, boiled down: as §1
The target of the next assay is PUM1 PUF domain R3-VRF (Homo sapiens, UniProt Q14671 828-1176, C935V;Q939F). A digest of the protocol: as §1
Another assay addresses PUM1 PUF domain R4-SLY (Homo sapiens, UniProt Q14671 828-1176, N971S;H972L;Q975Y). A digest of the protocol: as §1
The target of another assay is PUM1 PUF domain R8-RWC (Homo sapiens, UniProt Q14671 828-1176, N1122R;Y1123W;Q1126C). The method, boiled down:
as §1

In a further assay the target is PUM1 PUF domain R8-TYC (Homo sapiens, UniProt Q14671 828-1176, N1122T;Q1126C). A digest of the protocol: as §1
The next assay concerns the target PUM1 PUF domain R3-SCQ (Homo sapiens, UniProt Q14671 828-1176, C935S;R936C). The method, boiled down: as §1
The next assay addresses PUM1 PUF domain R1-RCM (Homo sapiens, UniProt Q14671 828-1176, S863R;R864C;Q867M). The method, boiled down:
as §1

The target of another assay is PUM1 PUF domain R3-SVE (Homo sapiens, UniProt Q14671 828-1176, C935S;R936V;Q939E). A digest of the protocol: as §1
For another assay, the target named is PUM1 PUF domain R3-STD (Homo sapiens, UniProt Q14671 828-1176, C935S;R936T;Q939D). The method, boiled down:
as §1

Sequence of PUM1 PUF domain R2-KCA (Q14671 828-1176 N899K/Y900C/Q903A): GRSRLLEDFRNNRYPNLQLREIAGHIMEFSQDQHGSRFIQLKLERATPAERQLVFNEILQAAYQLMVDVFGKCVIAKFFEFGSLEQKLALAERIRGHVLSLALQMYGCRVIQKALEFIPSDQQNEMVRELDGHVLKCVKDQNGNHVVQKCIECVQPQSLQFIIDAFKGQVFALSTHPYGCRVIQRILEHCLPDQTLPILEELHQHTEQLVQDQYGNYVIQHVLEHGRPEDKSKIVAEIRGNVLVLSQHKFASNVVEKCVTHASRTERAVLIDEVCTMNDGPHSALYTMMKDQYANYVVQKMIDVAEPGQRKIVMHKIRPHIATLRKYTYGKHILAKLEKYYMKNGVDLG
Sequence of PUM1 PUF domain R8-TYC (Q14671 828-1176 N1122T/Q1126C): as the sequence (Q14671 828-1176 N899K/Y900C/Q903A) above, with K72N, C73Y, A76Q, N295T, Q299C counted along it

Consider “GGCUAGAACUAGUGGAUCCCCCGGCGCCCGGCGGCUCGAGCCCGGGUAAGUGUAAAGAGUCUGCAUGCCGCCGGGCGCCAUGCCUGCAGGUCGACUCUAGAAAACAUG”, for which the binding signal with PUM1 PUF domain R2-KCA was 3.39 log2 enrichment (interaction score); in the assay with PUM1 PUF domain R2-EWA it was 2.1 log2 enrichment (interaction score).

“GGCUAGAACUAGUGGAUCCCCCGGCGCCCGGCGGCUCGAGCCCGGGUAAGUGUAAAUAGUCUGCAUGCCGCCGGGCGCCAUGCCUGCAGGUCGACUCUAGAAAACAUG”: the binding signal was 2.94 log2 enrichment (interaction score) in the assay with PUM1 PUF domain R5-DHK; 2.98 log2 enrichment (interaction score) in the assay with PUM1 PUF domain R5-VYY; 3.24 log2 enrichment (interaction score) with PUM1 PUF domain R3-SWL; 4.17 log2 enrichment (interaction score) in the assay with PUM1 PUF domain R6-CWA; 3.73 log2 enrichment (interaction score) in the assay with PUM1 PUF domain R4-MPT; 2.78 log2 enrichment (interaction score) with PUM1 PUF domain R5-TRW. For the same sequence, the binding signal with PUM1 PUF domain R8-RWL was 5.06 log2 enrichment (interaction score); in the assay with PUM1 PUF domain R3-VRF it was 4.4 log2 enrichment (interaction score); with PUM1 PUF domain R4-SLY, 2.48 log2 enrichment (interaction score); with PUM1 PUF domain R8-RWC, 4.9 log2 enrichment (interaction score).

“GGCUAGAACUAGUGGAUCCCCCGGCGCCCGGCGGCUCGAGCCCGGGUAAGCGUAAAUAGUCUGCAUGCCGCCGGGCGCCAUGCCUGCAGGUCGACUCUAGAAAACAUG”: the binding signal is 2.53 log2 enrichment (interaction score) in the assay with PUM1 PUF domain R8-TYC, 6.58 log2 enrichment (interaction score) in the assay with PUM1 PUF domain R8-RWL and 4.12 log2 enrichment (interaction score) with PUM1 PUF domain R8-RWC.

Regarding “GGCUAGAACUAGUGGAUCCCCCGGCGCCCGGCGGCUCGAGCCCGGGUAAGUGUAAUUAGUCUGCAUGCCGCCGGGCGCCAUGCCUGCAGGUCGACUCUAGAAAACAUG”, the binding signal in the assay with PUM1 PUF domain R3-SWL is 1.78 log2 enrichment (interaction score); with PUM1 PUF domain R3-SCQ, 1.65 log2 enrichment (interaction score).

In the case of “GGCUAGAACUAGUGGAUCCCCCGGCGCCCGGCGGCUCGAGCCCGGGUAAGUGUAAAUGGUCUGCAUGCCGCCGGGCGCCAUGCCUGCAGGUCGACUCUAGAAAACAUG”, in the assay with PUM1 PUF domain R1-RCM, the binding signal was 0.08 log2 enrichment (interaction score).

As to “GGCUAGAACUAGUGGAUCCCCCGGCGCCCGGCGGCUCGAGCCCGGGUAAGUGUAAAUCGUCUGCAUGCCGCCGGGCGCCAUGCCUGCAGGUCGACUCUAGAAAACAUG”, the binding signal with PUM1 PUF domain R1-RCM was 2.75 log2 enrichment (interaction score).

As to “GGCUAGAACUAGUGGAUCCCCCGGCGCCCGGCGGCUCGAGCCCGGGUAAGUGUAAAAAGUCUGCAUGCCGCCGGGCGCCAUGCCUGCAGGUCGACUCUAGAAAACAUG”, the binding signal with PUM1 PUF domain R2-EWA was 5.74 log2 enrichment (interaction score).

For “GGCUAGAACUAGUGGAUCCCCCGGCGCCCGGCGGCUCGAGCCCGGGUAAGUGUAUAUAGUCUGCAUGCCGCCGGGCGCCAUGCCUGCAGGUCGACUCUAGAAAACAUG”, the binding signal with PUM1 PUF domain R4-MPT was 2.81 log2 enrichment (interaction score).

“GGCUAGAACUAGUGGAUCCCCCGGCGCCCGGCGGCUCGAGCCCGGGUAAGUGUAAGUAGUCUGCAUGCCGCCGGGCGCCAUGCCUGCAGGUCGACUCUAGAAAACAUG”: the binding signal with PUM1 PUF domain R3-SCQ was 2.27 log2 enrichment (interaction score); in the assay with PUM1 PUF domain R3-SVE, 4.64 log2 enrichment (interaction score); in the assay with PUM1 PUF domain R3-STD it was 2.07 log2 enrichment (interaction score).

Regarding “GGCUAGAACUAGUGGAUCCCCCGGCGCCCGGCGGCUCGAGCCCGGGUAAGUGUGAAUAGUCUGCAUGCCGCCGGGCGCCAUGCCUGCAGGUCGACUCUAGAAAACAUG”, the binding signal in the assay with PUM1 PUF domain R5-TRW is 0.38 log2 enrichment (interaction score).
